# Assay results published in PubChem BioAssay.
# The source made the active and inactive calls.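 The calls were made as follows, unless noted: active = hit in primary screen, with calcium signal over 5 SD above buffer well mean in both duplicates; inactive = the rest.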
# Experiment: nonspecific calcium rise without TRPC4 – cell-based, HEK293 mu-opioid receptor line, counter-screen for TRPC4 activator project, confirmation (AID 449723);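 also: counter screen cells carry the mu-opioid receptor alone and lack TRPC4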
# Details: HEK293 mu-opioid cells, Fluo-4 calcium fluorescence, at 10 µM; active compounds read high
SMILES,outcome,activation
CCCCN(CC)CCNC(=O)Cn1cc2c(n1)-c1c(oc(C(=O)N3CCCC3)c1C)CC2,inactive,
Cc1ccc(NC(=S)NC2CC3CCC(C2)N3Cc2ccco2)c(C)c1 (stereo not drawn),inactive,
COc1ccc(N2CCN(Cc3nc4ccccc4n3C)CC2)cc1,inactive,
CCC(=O)NC(C)C(c1cccs1)N1CCN(c2ccccc2)CC1 (stereo not drawn),inactive,
CC(=O)n1cc([C@H]2C=C(C(=O)NCc3ccccc3)O[C@@H](OCc3ccc(CO)cc3)C2)c2ccccc21,inactive,
CCN1CCCC1CNC(=O)c1cc2c(OC)cccc2[nH]1 (stereo not drawn),inactive,
COc1ccc(F)cc1CN1CCN(C(=O)CCC(=O)Nc2nnc(C(C)C)s2)CC1,inactive,
CN(CCOc1ccc(Br)cc1)CC(O)c1ccccc1 (stereo not drawn),inactive,
CCN1CCN(c2c(Cl)cccc2NC(=O)c2ccc([N+](=O)[O-])cc2)CC1,inactive,
CCn1c(=O)c(C(=O)NNC(=O)c2ccccc2F)c(O)c2ccccc21,,34% (active)
CN1C(CC(=O)Nc2ccc(Br)cc2)c2ccccc2CC1(C)C (stereo not drawn),inactive,
COc1ccc(C(CNCC(O)COc2c(C)ccc(C)c2C)N(C)C)cc1 (stereo not drawn),inactive,
COc1ccc(C(CNC(=O)C(Cc2ccccc2)NC(N)=O)N(C)C)cc1 (stereo not drawn),inactive,
CCCN(CCC)CCNC(=O)CCC(=O)Nc1ccc2nc(N3CCOCC3)cc(C)c2c1,inactive,
Fc1ccc(NC(=S)NCCc2ccccn2)cc1,inactive,
Cc1noc(C)c1CCC(=O)NC1CCCN(Cc2ccc(CC(C)C)cc2)C1 (stereo not drawn),inactive,
COc1ccc(C(CCNCc2ccc(N(C)C)cc2)c2ccccc2)cc1 (stereo not drawn),inactive,
COc1ccc(-c2nn(-c3ccccc3C)cc2CNCc2cccnc2)cc1F,inactive,
CN(C)C(CNC(=O)c1cccc(S(=O)(=O)N(C)C)c1)c1ccccc1 (stereo not drawn),inactive,
Nc1c(C(=O)c2ccccc2)sc2nsc(SCCN3CCCC3)c12,,84.3% (active)

SMILES,outcome,activation
CC1CC(C)CN(CCCNC(=O)c2ccc3c(c2)N(Cc2ccccc2)C(=O)c2ccccc2S3=O)C1 (stereo not drawn),inactive,
CN(C)c1ccc(C(CNC(=O)Cc2cccc3ccccc23)N(C)C)cc1 (stereo not drawn),inactive,
Cc1csc2c(N3CCN(C(=S)Nc4ccc(C(F)(F)F)cc4)CC3)ncnc12,inactive,
O=S(=O)(NCCc1csc(-c2ccccc2)n1)c1cccnc1,inactive,
COc1ccc(-c2nc(CSCC(=O)NC3CCN(Cc4ccccc4)CC3)c(C)o2)cc1OC,inactive,
NC(N)=NN=C1CCCCCCCCCCC1,,24.9% (active)
CCn1c(CN2CCN(Cc3ccc(C)cc3)C(CCO)C2)nc2ccccc21 (stereo not drawn),inactive,
COc1ccc(C(CNc2nc(-c3cccnc3)nc3ccccc23)N(C)C)cc1 (stereo not drawn),inactive,
Cc1ccc(Cn2c(SCCN3CCCCC3)nc3c2c(=O)n(C)c(=O)n3C)cc1,inactive,
COc1ccc(C(CNC(=O)CCOc2ccccc2)N(C)C)cc1 (stereo not drawn),inactive,
CCOC(=O)C1(CCOc2ccccc2)CCN(Cc2cc(OC)ccc2OC)CC1,inactive,
Cc1cccc(NC(=S)NCC(c2ccccc2)N(C)C)c1 (stereo not drawn),inactive,
CC(C)n1cnc2c(N(C)c3ccccc3)nc(N(CCN(C)C)Cc3ccccc3)nc21,inactive,
CC(CN1CCCC(C(N)=O)C1)c1ccccc1 (stereo not drawn),inactive,
O=c1c(Cc2ccc(F)cc2)c(O)ccn1CCc1cnc[nH]1,inactive,
Cc1c(Cl)cccc1NC(=S)NCC(c1cccnc1)N(C)C (stereo not drawn),inactive,
COc1ccc(C(CNC(=O)c2ccc3c(c2)OCCO3)N(C)C)cc1 (stereo not drawn),inactive,
O=C(NC1CCCN(Cc2ccc(Cl)cc2)C1)C1CCC1 (stereo not drawn),inactive,
CN(C)c1ccc(-c2sc(Nc3ccccc3)n[n+]2-c2ccc(F)cc2)cc1,,274% (active)

# Experiment: nonspecific potentiation of DAMGO calcium response – cell-based, HEK293 mu-opioid receptor line, counter-screen for TRPC4 allosteric potentiator project, confirmation (AID 449724;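 active = calcium signal rise more than 3 SD above the low-dose agonist control mean, in both duplicate plates and the primary screen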;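 also: HEK293 cells carrying mu-opioid receptor only with no TRPC4 channel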)
# Details: HEK293 mu-opioid receptor cells, Fluo-4 calcium flux, at 10 µM, compound added before EC20 DAMGO stimulus; active compounds read high
row,SMILES,outcome
1,CCCCN(CC)CCNC(=O)Cn1cc2c(n1)-c1c(oc(C(=O)N3CCCC3)c1C)CC2,inactive
2,Cc1ccc(NC(=S)NC2CC3CCC(C2)N3Cc2ccco2)c(C)c1 (stereo not drawn),inactive
3,COc1ccc(N2CCN(Cc3nc4ccccc4n3C)CC2)cc1,inactive
4,CCC(=O)NC(C)C(c1cccs1)N1CCN(c2ccccc2)CC1 (stereo not drawn),inactive
5,CC(=O)n1cc([C@H]2C=C(C(=O)NCc3ccccc3)O[C@@H](OCc3ccc(CO)cc3)C2)c2ccccc21,inactive
6,CCN1CCCC1CNC(=O)c1cc2c(OC)cccc2[nH]1 (stereo not drawn),inactive
7,COc1ccc(F)cc1CN1CCN(C(=O)CCC(=O)Nc2nnc(C(C)C)s2)CC1,inactive
8,CN(CCOc1ccc(Br)cc1)CC(O)c1ccccc1 (stereo not drawn),inactive
9,CCN1CCN(c2c(Cl)cccc2NC(=O)c2ccc([N+](=O)[O-])cc2)CC1,inactive
10,CCn1c(=O)c(C(=O)NNC(=O)c2ccccc2F)c(O)c2ccccc21,inactive
11,CN1C(CC(=O)Nc2ccc(Br)cc2)c2ccccc2CC1(C)C (stereo not drawn),inactive
12,COc1ccc(C(CNCC(O)COc2c(C)ccc(C)c2C)N(C)C)cc1 (stereo not drawn),inactive
13,COc1ccc(C(CNC(=O)C(Cc2ccccc2)NC(N)=O)N(C)C)cc1 (stereo not drawn),inactive
14,CCCN(CCC)CCNC(=O)CCC(=O)Nc1ccc2nc(N3CCOCC3)cc(C)c2c1,inactive
15,Fc1ccc(NC(=S)NCCc2ccccn2)cc1,inactive
16,Cc1noc(C)c1CCC(=O)NC1CCCN(Cc2ccc(CC(C)C)cc2)C1 (stereo not drawn),inactive
17,COc1ccc(C(CCNCc2ccc(N(C)C)cc2)c2ccccc2)cc1 (stereo not drawn),inactive
18,COc1ccc(-c2nn(-c3ccccc3C)cc2CNCc2cccnc2)cc1F,inactive
19,CN(C)C(CNC(=O)c1cccc(S(=O)(=O)N(C)C)c1)c1ccccc1 (stereo not drawn),inactive
20,Nc1c(C(=O)c2ccccc2)sc2nsc(SCCN3CCCC3)c12,inactive

row,SMILES,outcome
1,CC1CC(C)CN(CCCNC(=O)c2ccc3c(c2)N(Cc2ccccc2)C(=O)c2ccccc2S3=O)C1 (stereo not drawn),inactive
2,CN(C)c1ccc(C(CNC(=O)Cc2cccc3ccccc23)N(C)C)cc1 (stereo not drawn),inactive
3,Cc1csc2c(N3CCN(C(=S)Nc4ccc(C(F)(F)F)cc4)CC3)ncnc12,inactive
4,O=S(=O)(NCCc1csc(-c2ccccc2)n1)c1cccnc1,inactive
5,COc1ccc(-c2nc(CSCC(=O)NC3CCN(Cc4ccccc4)CC3)c(C)o2)cc1OC,inactive
6,NC(N)=NN=C1CCCCCCCCCCC1,inactive
7,CCn1c(CN2CCN(Cc3ccc(C)cc3)C(CCO)C2)nc2ccccc21 (stereo not drawn),inactive
8,COc1ccc(C(CNc2nc(-c3cccnc3)nc3ccccc23)N(C)C)cc1 (stereo not drawn),inactive
9,Cc1ccc(Cn2c(SCCN3CCCCC3)nc3c2c(=O)n(C)c(=O)n3C)cc1,inactive
10,COc1ccc(C(CNC(=O)CCOc2ccccc2)N(C)C)cc1 (stereo not drawn),inactive
11,CCOC(=O)C1(CCOc2ccccc2)CCN(Cc2cc(OC)ccc2OC)CC1,inactive
12,Cc1cccc(NC(=S)NCC(c2ccccc2)N(C)C)c1 (stereo not drawn),inactive
13,CC(C)n1cnc2c(N(C)c3ccccc3)nc(N(CCN(C)C)Cc3ccccc3)nc21,inactive
14,CC(CN1CCCC(C(N)=O)C1)c1ccccc1 (stereo not drawn),inactive
15,O=c1c(Cc2ccc(F)cc2)c(O)ccn1CCc1cnc[nH]1,inactive
16,Cc1c(Cl)cccc1NC(=S)NCC(c1cccnc1)N(C)C (stereo not drawn),inactive
17,COc1ccc(C(CNC(=O)c2ccc3c(c2)OCCO3)N(C)C)cc1 (stereo not drawn),inactive
18,O=C(NC1CCCN(Cc2ccc(Cl)cc2)C1)C1CCC1 (stereo not drawn),inactive
19,CN(C)c1ccc(-c2sc(Nc3ccccc3)n[n+]2-c2ccc(F)cc2)cc1,inactive
